# Results published in PubChem BioAssay.
# Results filed as inconclusive are left out. The source made the active and inactive calls. Unless noted, cut-off not given; nearly all actives show IC50 up to about 30 µM.
# Test: JHH-DIPG-1 glioma cell viability, MIPE5.0 library, CellTiter-Glo luminescence, qHTS (AID 1347067; cut-off not given, nearly all actives have AC50 up to about 26 µM;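 further: cells exposed to compound for 48 hours before readout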)
# Settings: JHH-DIPG-1 glioma viability, CellTiter-Glo ATP luminescence
SMILES,outcome,AC50
O=C(O)c1cc(O)c2c(c1)C(=O)c1cccc(O)c1C2=O,inactive,–
Cc1nc2c([nH]1)CCN(C(=O)c1ccc(NC(=O)c3ccccc3-c3ccccc3)cc1)c1ccccc1-2,inactive,–
C=C1/C(=C\C=C2/CCC[C@]3(C)[C@@H]([C@H](C)/C=C/[C@H](C)C(C)C)CC[C@@H]23)C[C@@H](O)C[C@@H]1O,–,26.3 µM (active)
COc1ccc(CC2SC(=O)NC2=O)cc1C(=O)NCc1ccc(C(F)(F)F)cc1 (stereo unspecified),inactive,–
Nc1n[nH]c2nnc(-c3c(-c4ccccc4)nn4ccccc34)cc12,inactive,–
CCCCCNC(=O)N1CCC(CN(Cc2ccc(Cl)cc2)Cc2ccc([N+](=O)[O-])s2)C1 (stereo unspecified),–,23.5 µM (active)
CC1COC2(CCN(c3nc(=O)c4cc(C(F)(F)F)cc([N+](=O)[O-])c4s3)CC2)O1 (stereo unspecified),inactive,–
c1nc2nc(Nc3ccc(N4CCOCC4)cc3)nc(NC3CCCCC3)c2[nH]1,–,5.9 µM (active)
Cc1ccnc(NS(=O)(=O)c2ccc(NC(=O)Nc3ccc(S(=O)(=O)Nc4nccc(C)n4)cc3)cc2)n1,inactive,–
CN(C)CCCNC(=O)c1ccc(-c2cc(O)c3ncccc3c2)cc1,inactive,–
CCC(C)CCCCC(=O)N[C@@H](CCN)C(=O)NC(C(=O)N[C@H](CCN)C(=O)N[C@@H]1CCNC(=O)C([C@@H](C)O)NC(=O)[C@@H](CCN)NC(=O)[C@@H](CCN)NC(=O)[C@@H](CC(C)C)NC(=O)[C@H](Cc2ccccc2)NC(=O)[C@H](CCN)NC1=O)[C@@H](C)O (stereo partly specified),inactive,–

# Test: growth inhibition of DIPG cells – cell-based, MIPE5.0 library, qHTS (AID 1347068)
# Settings: SU-DIPG-XXV viability
row,SMILES,outcome
1,O=C(O)c1cc(O)c2c(c1)C(=O)c1cccc(O)c1C2=O,inactive
2,Cc1nc2c([nH]1)CCN(C(=O)c1ccc(NC(=O)c3ccccc3-c3ccccc3)cc1)c1ccccc1-2,inactive
3,C=C1/C(=C\C=C2/CCC[C@]3(C)[C@@H]([C@H](C)/C=C/[C@H](C)C(C)C)CC[C@@H]23)C[C@@H](O)C[C@@H]1O,inactive
4,COc1ccc(CC2SC(=O)NC2=O)cc1C(=O)NCc1ccc(C(F)(F)F)cc1 (stereo unspecified),inactive
5,Nc1n[nH]c2nnc(-c3c(-c4ccccc4)nn4ccccc34)cc12,inactive
6,CC(C)(C)OC(=O)N[C@H]1CCCCC/C=C\[C@@H]2C[C@@]2(C(=O)NS(=O)(=O)C2CC2)NC(=O)[C@@H]2C[C@@H](OC(=O)N3Cc4cccc(F)c4C3)CN2C1=O,inactive
7,CC1COC2(CCN(c3nc(=O)c4cc(C(F)(F)F)cc([N+](=O)[O-])c4s3)CC2)O1 (stereo unspecified),inactive
8,C=C1C[C@@]2(O)O[C@@]3(C[C@H]2C(C)C)[C@@H](C)CC[C@@H]13,inactive
9,C[C@]12CC[C@H](O)CC1=CCC1C2CC[C@]2(C)C(n3cnc4ccccc43)=CCC12 (stereo partly specified),inactive
10,c1nc2nc(Nc3ccc(N4CCOCC4)cc3)nc(NC3CCCCC3)c2[nH]1,inactive
11,Cc1ccnc(NS(=O)(=O)c2ccc(NC(=O)Nc3ccc(S(=O)(=O)Nc4nccc(C)n4)cc3)cc2)n1,inactive
12,CC(C)(C)COc1ccc(-n2cc(C(=O)O)cn2)cc1C#N,inactive
13,CCC(C)CCCCC(=O)N[C@@H](CCN)C(=O)NC(C(=O)N[C@H](CCN)C(=O)N[C@@H]1CCNC(=O)C([C@@H](C)O)NC(=O)[C@@H](CCN)NC(=O)[C@@H](CCN)NC(=O)[C@@H](CC(C)C)NC(=O)[C@H](Cc2ccccc2)NC(=O)[C@H](CCN)NC1=O)[C@@H](C)O (stereo partly specified),inactive

# Test: viability loss with induced miR-34 in A549 – imaging, A549 dox-inducible miR-34, nuclei and caspase counts, primary screen (AID 1347080;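 active means compounds whose cell count with miR-34 switched on is under 0.7 times the count with it off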)
# Settings: A549 miR-34 inducible, Hoechst nuclei count, 48 h; stronger effect = lower value; cell number ratio, induced over uninduced
row,SMILES,fold change
1,Cc1nc2c([nH]1)CCN(C(=O)c1ccc(NC(=O)c3ccccc3-c3ccccc3)cc1)c1ccccc1-2,0.926 (inactive)
2,CC1COC2(CCN(c3nc(=O)c4cc(C(F)(F)F)cc([N+](=O)[O-])c4s3)CC2)O1 (stereo unspecified),0.872 (inactive)
3,CCCCCCCCCCCCCC(=O)N[C@H](CO)[C@H](O)c1ccc([N+](=O)[O-])cc1,0.96 (inactive)

# Same assay, conditions: A549 miR-34 inducible, Hoechst nuclei count, 48 h; measured here: relative caspase fold change +Dox/-Dox
row,SMILES,fold change
1,Cc1nc2c([nH]1)CCN(C(=O)c1ccc(NC(=O)c3ccccc3-c3ccccc3)cc1)c1ccccc1-2,0.734
2,CC1COC2(CCN(c3nc(=O)c4cc(C(F)(F)F)cc([N+](=O)[O-])c4s3)CC2)O1 (stereo unspecified),0.894
3,CCCCCCCCCCCCCC(=O)N[C@H](CO)[C@H](O)c1ccc([N+](=O)[O-])cc1,0.781

# Same assay, conditions: A549 miR-34 inducible, Hoechst nuclei count, 48 h; measured here: total cells with miR-34 induction; stronger effect = lower value
row,SMILES,cell count
1,Cc1nc2c([nH]1)CCN(C(=O)c1ccc(NC(=O)c3ccccc3-c3ccccc3)cc1)c1ccccc1-2,8050
2,CC1COC2(CCN(c3nc(=O)c4cc(C(F)(F)F)cc([N+](=O)[O-])c4s3)CC2)O1 (stereo unspecified),6990
3,CCCCCCCCCCCCCC(=O)N[C@H](CO)[C@H](O)c1ccc([N+](=O)[O-])cc1,6010

# Same assay, conditions: A549 miR-34 inducible, Hoechst nuclei count, 48 h; measured here: total cells without miR-34 induction
row,SMILES,cell count
1,Cc1nc2c([nH]1)CCN(C(=O)c1ccc(NC(=O)c3ccccc3-c3ccccc3)cc1)c1ccccc1-2,8690
2,CC1COC2(CCN(c3nc(=O)c4cc(C(F)(F)F)cc([N+](=O)[O-])c4s3)CC2)O1 (stereo unspecified),8010
3,CCCCCCCCCCCCCC(=O)N[C@H](CO)[C@H](O)c1ccc([N+](=O)[O-])cc1,6250
